We go through 30 sequences from publication PMC13541613, “GHT-SELEX demonstrates unexpectedly high intrinsic sequence specificity and complex DNA binding of many human transcription factors”.

Common to all, as to test: HT-SELEX; 20 mM HEPES pH 7, 140 mM KCl, 5 mM NaCl, 1 mM K2HPO4, 2 mM MgSO4, 100 uM EGTA, ZnSO4, 0.1% Tween20; room temperature, 1 h; high values mean tight binding
Conditions in all cases: protein: ivt; tags: eGFP (N-terminal); dsDNA, one strand shown

One assay addresses ZNF721 full-length (Homo sapiens, UniProt Q8TF20-2 1-923). A digest of the protocol:
(§1)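 In HEPES/KCl low-stringency buffer with Tween20, a bead-immobilised tagged transcription factor (full-length or DNA-binding-domain fragment, from HEK293 lysate or cell-free extract) was incubated with a randomized 40-base DNA library for 1 h at room temperature. DNA retained after washing was heat-eluted, amplified by PCR over successive cycles and Illumina-sequenced, giving ~3 million 60 bp reads per sample. The reported binding signal, a relative k-mer count in those selected reads, rises with tighter binding.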

For another assay, the target named is ZNF721 DBD1 (Homo sapiens, UniProt Q8TF20-2 29-461). Put shortly:
as §1

A further assay deals with ZNF721 DBD2 (Homo sapiens, UniProt Q8TF20-2 395-923). Put shortly:
as §1

ZNF721 DBD2, sequence (Q8TF20 383-911): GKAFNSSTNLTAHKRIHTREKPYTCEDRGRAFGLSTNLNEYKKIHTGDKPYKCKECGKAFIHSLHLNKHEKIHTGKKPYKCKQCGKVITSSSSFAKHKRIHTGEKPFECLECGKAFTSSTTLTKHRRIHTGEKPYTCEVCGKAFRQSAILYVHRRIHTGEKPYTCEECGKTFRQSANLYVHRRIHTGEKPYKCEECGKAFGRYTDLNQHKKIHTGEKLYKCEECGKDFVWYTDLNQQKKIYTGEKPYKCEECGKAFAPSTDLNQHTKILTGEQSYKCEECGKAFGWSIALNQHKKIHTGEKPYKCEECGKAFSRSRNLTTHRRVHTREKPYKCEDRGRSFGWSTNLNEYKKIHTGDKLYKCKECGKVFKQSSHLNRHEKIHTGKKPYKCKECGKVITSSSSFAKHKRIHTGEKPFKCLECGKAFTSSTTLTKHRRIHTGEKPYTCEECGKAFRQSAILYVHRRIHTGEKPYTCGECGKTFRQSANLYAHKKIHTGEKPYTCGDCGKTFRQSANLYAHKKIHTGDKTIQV
ZNF721 DBD1, sequence (Q8TF20 17-449): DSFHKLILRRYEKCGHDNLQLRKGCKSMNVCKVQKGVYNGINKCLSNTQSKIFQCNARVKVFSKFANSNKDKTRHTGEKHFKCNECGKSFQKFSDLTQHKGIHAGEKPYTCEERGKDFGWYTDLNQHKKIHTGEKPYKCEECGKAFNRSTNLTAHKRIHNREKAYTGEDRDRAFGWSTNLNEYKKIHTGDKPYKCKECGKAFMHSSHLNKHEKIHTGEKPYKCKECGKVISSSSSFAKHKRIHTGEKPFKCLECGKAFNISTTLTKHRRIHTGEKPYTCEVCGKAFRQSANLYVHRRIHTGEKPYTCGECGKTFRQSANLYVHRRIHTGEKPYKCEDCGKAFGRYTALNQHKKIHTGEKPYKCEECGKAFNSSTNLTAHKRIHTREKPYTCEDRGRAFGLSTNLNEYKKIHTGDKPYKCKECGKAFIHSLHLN
ZNF721 full-length, sequence (Q8TF20 other isoform, or with tags, fused parts or gaps): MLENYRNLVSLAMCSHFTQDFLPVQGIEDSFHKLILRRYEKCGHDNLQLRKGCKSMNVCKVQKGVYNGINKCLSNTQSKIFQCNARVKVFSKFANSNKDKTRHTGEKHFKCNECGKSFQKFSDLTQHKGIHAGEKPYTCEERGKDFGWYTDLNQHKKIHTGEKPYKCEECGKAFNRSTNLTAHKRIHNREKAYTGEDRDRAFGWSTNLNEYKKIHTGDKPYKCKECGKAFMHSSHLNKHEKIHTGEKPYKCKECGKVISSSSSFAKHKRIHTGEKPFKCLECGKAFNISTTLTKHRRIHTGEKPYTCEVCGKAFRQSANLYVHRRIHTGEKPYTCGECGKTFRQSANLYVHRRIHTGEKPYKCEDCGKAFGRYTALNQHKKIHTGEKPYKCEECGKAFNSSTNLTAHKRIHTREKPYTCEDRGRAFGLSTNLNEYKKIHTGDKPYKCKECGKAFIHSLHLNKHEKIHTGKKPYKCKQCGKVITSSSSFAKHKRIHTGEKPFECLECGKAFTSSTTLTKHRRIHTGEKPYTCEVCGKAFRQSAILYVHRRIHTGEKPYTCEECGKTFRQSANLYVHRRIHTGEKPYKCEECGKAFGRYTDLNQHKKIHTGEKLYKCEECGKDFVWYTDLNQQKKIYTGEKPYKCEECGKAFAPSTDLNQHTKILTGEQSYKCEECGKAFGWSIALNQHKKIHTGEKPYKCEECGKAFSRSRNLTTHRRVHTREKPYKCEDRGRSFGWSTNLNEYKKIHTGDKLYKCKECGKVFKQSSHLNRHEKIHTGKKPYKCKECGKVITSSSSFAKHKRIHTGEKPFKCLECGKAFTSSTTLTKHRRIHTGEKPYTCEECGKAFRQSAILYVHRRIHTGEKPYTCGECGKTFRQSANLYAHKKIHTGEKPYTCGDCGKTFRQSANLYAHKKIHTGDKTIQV

CCCCCCACAC: the binding signal with ZNF721 full-length amounted to 0.17 relative 10-mer count; with ZNF721 DBD1, 0.00656 relative 10-mer count; in the assay with ZNF721 DBD2, 0.00671 relative 10-mer count.
In the same order, the values of AGGCAACACT are 0.174 relative 10-mer count, 0.00697 relative 10-mer count and 0.391 relative 10-mer count.
Regarding ACCCCCACCA, the binding signal with ZNF721 full-length stood at 0.145 relative 10-mer count; with ZNF721 DBD1, 0.00573 relative 10-mer count; with ZNF721 DBD2, 0.00503 relative 10-mer count.
For CTCCCCCCAC the same measures were 0.148 relative 10-mer count, 0.00794 relative 10-mer count and 0.00419 relative 10-mer count.
In the same order, the values of CCCTCACCCC are 0.193 relative 10-mer count, 0.00862 relative 10-mer count and 0.00276 relative 10-mer count.
Regarding CACACCACCC, the binding signal with ZNF721 full-length came to 0.142 relative 10-mer count; in the assay with ZNF721 DBD1 it was 0.00573 relative 10-mer count; with ZNF721 DBD2 it was 0.00527 relative 10-mer count.
GGGTGGGGCA: the binding signal with ZNF721 full-length was found to be 0.104 relative 10-mer count; in the assay with ZNF721 DBD1, 0.00344 relative 10-mer count; with ZNF721 DBD2, 0.00216 relative 10-mer count.
Turning to GGGGGGTGGA, the binding signal with ZNF721 full-length is 0.145 relative 10-mer count; with ZNF721 DBD1 it was 0.00615 relative 10-mer count; with ZNF721 DBD2, 0.00407 relative 10-mer count.
For CCCCCCGTCC, the binding signal with ZNF721 full-length amounted to 0.134 relative 10-mer count; with ZNF721 DBD1, 0.00491 relative 10-mer count; with ZNF721 DBD2 it was 0.00288 relative 10-mer count.
In the same order, the values of CCCTACCCCA are 0.11 relative 10-mer count, 0.00491 relative 10-mer count and 0.00395 relative 10-mer count.
In the same order, the values of CACCCGCCCA are 0.103 relative 10-mer count, 0.00358 relative 10-mer count and 0.0024 relative 10-mer count.
In the same order, the values of CAGCGTTACC are 0.138 relative 10-mer count, 0.00147 relative 10-mer count and 0.297 relative 10-mer count.
As for ACACCACCCC, the values for the binding signal with ZNF721 full-length, with ZNF721 DBD1 and with ZNF721 DBD2 were 0.128 relative 10-mer count, 0.00394 relative 10-mer count and 0.00276 relative 10-mer count, respectively.
For CCCCGCCACC the same measures were 0.266 relative 10-mer count, 0.0105 relative 10-mer count and 0.00336 relative 10-mer count.
For CACACCCCCC the same measures were 0.146 relative 10-mer count, 0.00514 relative 10-mer count and 0.0018 relative 10-mer count.
In the same order, the values of AAGCAGTACC are 0.153 relative 10-mer count, 0.0727 relative 10-mer count and 0.0326 relative 10-mer count.
For CCACACCACC, the binding signal worked out at 0.135 relative 10-mer count in the assay with ZNF721 full-length, 0.0055 relative 10-mer count with ZNF721 DBD1 and 0.00623 relative 10-mer count with ZNF721 DBD2.
In the same order, the values of CCCCCCCCAC are 0.257 relative 10-mer count, 0.0089 relative 10-mer count and 0.00539 relative 10-mer count.
In the same order, the values of ATAGCTTCAT are 0.118 relative 10-mer count, 0.158 relative 10-mer count and 0.00288 relative 10-mer count.
For AAAAAAGCTG the same measures were 0.303 relative 10-mer count, 0.137 relative 10-mer count and 0.00707 relative 10-mer count.
For the sequence CCACCCCCAC, the binding signal in the assay with ZNF721 full-length came to 0.326 relative 10-mer count; with ZNF721 DBD1, 0.0121 relative 10-mer count; with ZNF721 DBD2, 0.00515 relative 10-mer count.
For GCCCACCCCA the same measures were 0.142 relative 10-mer count, 0.00505 relative 10-mer count and 0.00971 relative 10-mer count.
For CCCCACCTCC the same measures were 0.24 relative 10-mer count, 0.0128 relative 10-mer count and 0.00575 relative 10-mer count.
For CCCCCAACCC the same measures were 0.233 relative 10-mer count, 0.00775 relative 10-mer count and 0.00168 relative 10-mer count.
CCCACCCTCC: the binding signal amounted to 0.252 relative 10-mer count with ZNF721 full-length, 0.0121 relative 10-mer count with ZNF721 DBD1 and 0.0115 relative 10-mer count in the assay with ZNF721 DBD2.
For CGCCCCACCC, the binding signal is 0.236 relative 10-mer count with ZNF721 full-length, 0.00844 relative 10-mer count with ZNF721 DBD1 and 0.00312 relative 10-mer count in the assay with ZNF721 DBD2.
For CCCCGCCCCA the same measures were 0.196 relative 10-mer count, 0.0067 relative 10-mer count and 0.00228 relative 10-mer count.
In the same order, the values of CCCCCCACCA are 0.231 relative 10-mer count, 0.00904 relative 10-mer count and 0.00863 relative 10-mer count.
In the same order, the values of AAAAAAGCAC are 0.158 relative 10-mer count, 0.0181 relative 10-mer count and 0.0367 relative 10-mer count.
With CGCACCCCCC, the binding signal worked out at 0.118 relative 10-mer count with ZNF721 full-length, 0.00463 relative 10-mer count with ZNF721 DBD1 and 0.00276 relative 10-mer count in the assay with ZNF721 DBD2.
